# Test results: PubChem BioAssay
# “And” between values parts separate entries of the source, which are not always exact repeats. Identical values can stand only once. The source made the active and inactive calls. Rule as the data show it, unless noted: active = parasite load remaining mostly below about 12% (no sharp cut-off); inactive = mostly above about 10%.
# Assays:
# [1] = liver-stage malaria parasite growth inhibition, primary screen, cell-based, HepG2, luciferase luminescence, HepG2 viability (AID 624349);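 also: 100% = mean of DMSO negative control wells on the same plate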; settings: P. berghei liver stage in HepG2, luciferase luminescence, concentration not given here; parasite load remaining: stronger effect = lower value; viability: measured here: HepG2 viability without parasites
# [2] = sensitizers of A549 cells to miR-34 induction, primary screen, imaging, A549 dox-inducible miR-34, nuclei and caspase counts (AID 1347080;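 active = compounds whose cell count with miR-34 switched on is under 0.7 times the count with it off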); settings: A549 miR-34 inducible, Hoechst nuclei count, 48 h
# [3] = hESC survival regulators, cell-based (AID 493140; call rule not given here;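 also: cells exposed to compounds for four days before counting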); settings: human embryonic stem cell survival screen; stronger effect = higher value
# [4] = inhibitors of Cryptococcus chitosan production, flow cytometry, Cibacron Brilliant Red staining (AID 1347148; call rule not given here;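 also: compound exposure lasted three days at 37 degrees C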); settings: Cryptococcus neoformans chitosan, stronger effect = lower value; at 10 µM unless noted
# [5] = stronger effect = lower value, cell number ratio, induced over uninduced
# [6] = measured here: relative caspase fold change +Dox/-Dox
# [7] = measured here: total cells with miR-34 induction, stronger effect = lower value
# [8] = measured here: total cells without miR-34 induction
SMILES,parasite load remaining [1],viability [1],"fold change [2, 5]","fold change [2, 6]","cell count [2, 7]","cell count [2, 8]",survival [3],fold change ([2]; stronger effect = lower value),fold fluorescence [4]
c1cncc([C@H]2CCCCN2)c1,92.6% (inactive),99.3%,0.89 (inactive),1.12,8860,9960,–,–,–
CCN1C[C@]2(C)CC[C@H](O)[C@]34C1[C@H](C[C@H]23)[C@@]1(O)C[C@H](OC)[C@H]2C[C@@H]4[C@@H]1C2O (stereo partly drawn),57.3% (inactive),100%,0.863 (inactive),1.17,9000,10400,–,–,–
CCN1C[C@]2(COC)CC[C@H](O)[C@]34C1[C@H](C[C@H]23)[C@@]1(O)C[C@H](OC)[C@H]2C[C@@H]4[C@@H]1[C@H]2OC(C)=O,81.9% (inactive),71.5%,0.961 (inactive),0.467,9850,10200,–,–,–
COc1cc2c(c(OC)c1OC)-c1ccc(O)c(=O)cc1[C@@H](N)CC2,106% (inactive),105%,0.884 (inactive),1.33,5720,6460,–,–,–
CCN1C[C@]2(COC)CC[C@H](O)[C@]34C1[C@](O)([C@@H](OC)[C@H]23)[C@@]1(O)C[C@H](OC)[C@H]2C[C@@H]4[C@@H]1[C@H]2OC,79.1% (inactive),102%,0.871 (inactive),0.967,9200,10600,–,–,–
CCN1C[C@]2(COC)CC[C@H](OC)[C@@]34C1[C@]1(OCO[C@@]15C[C@H](OC)[C@H]1C[C@@H]3[C@@H]5[C@H]1OC)[C@@H](O)[C@H]24,79.2% (inactive),96.3%,0.844 (inactive),1.35,8580,10200,–,–,–
CN1C[C@H](C(=O)N[C@]2(C)C[C@@]3(O)C4CCCN4C(=O)[C@H](Cc4ccccc4)N3C2=O)C=C2c3cccc4[nH]cc(c34)C[C@H]21 (stereo partly drawn),49.1% (inactive),102%,0.836 (inactive),6.73,10900,13000,–,–,–
COC1=CC(=O)O[C@@H](/C=C/c2ccccc2)C1,26.1% (inactive) and 89.1% (inactive),46.2% and 90.2%,–,1.34,8920,9920,16.6 (inactive),0.899 (inactive),–
CN1CCC2=C[C@H](O)[C@H]3OC(=O)c4cc5c(cc4[C@H]3[C@@H]21)OCO5,42.8% (inactive),96.9%,0.881 (inactive),1.04,6350,7210,–,–,–
COc1cc2c(cc1O)[C@@H]1Cc3ccc(OC)c(O)c3CN1CC2,152% (inactive),92.5%,0.78 (inactive),1.3,2600,3330,–,–,–
C[C@H]1CCC2(NC1)O[C@H]1C[C@H]3[C@@H]4CC[C@H]5C[C@@H](O[C@@H]6O[C@H](CO)[C@H](O[C@@H]7O[C@H](CO)[C@@H](O)[C@H](O[C@@H]8OC[C@@H](O)[C@H](O)[C@H]8O)[C@H]7O[C@@H]7O[C@H](CO)[C@@H](O)[C@H](O)[C@H]7O)[C@H](O)[C@H]6O)CC[C@]5(C)[C@H]4CC[C@]3(C)[C@H]1[C@@H]2C (stereo partly drawn),1.56% (inactive),9.75%,0.761 (inactive),0.652,430,564,–,–,–
O=c1ccc2cc(OC3O[C@H](CO)[C@@H](O)[C@H](O)[C@H]3O)c(O)cc2o1 (stereo partly drawn),70.5% (inactive),96.1%,0.976 (inactive),0.932,9360,9590,–,–,–
CC[C@H]1C2C[C@H]3[C@@H]4N(C)c5ccccc5C45C[C@H](C2[C@H]5O)N3[C@@H]1O (stereo partly drawn),126% (inactive),98.7%,0.84 (inactive),1.31,8780,10400,–,–,–
C=C1[C@@H]2CC[C@H]3[C@]4(C)C[C@H](O[C@H]5O[C@H](CO)[C@@H](OS(=O)(=O)O)[C@H](OS(=O)(=O)O)[C@H]5OC(=O)CC(C)C)C[C@@H](C(=O)O)[C@H]4CC[C@]3(C2)[C@H]1O,72.2% (inactive),97.4%,0.879 (inactive),0.935,8890,10100,–,–,–
CCCCCCCCCCCCCC(=O)O[C@H]1[C@H](C)[C@]2(O)[C@H](C=C(CO)C[C@@]3(O)C(=O)C(C)=C[C@H]23)[C@H]2C(C)(C)[C@@]12OC(C)=O,–,–,–,–,–,–,–,–,4.29 [at 81.1 µM] (inactive)
CCCC[C@H](C)[C@H](OC(=O)C[C@H](CC(=O)O)C(=O)O)[C@@H](C[C@H](C)C[C@@H](O)CCCC[C@H](O)C[C@@H](O)[C@@H](C)N)OC(=O)C[C@@H](CC(=O)O)C(=O)O,–,–,–,–,–,–,–,–,2.99 [at 69.3 µM] (inactive)
C[C@H]1CC[C@@H]2[C@@H](C)[C@H]3[C@H](C[C@H]4[C@@H]5CC=C6C[C@@H](O[C@@H]7O[C@H](CO)[C@H](O)[C@H](O[C@@H]8O[C@H](CO)[C@@H](O)[C@H](O)[C@H]8O)[C@H]7O[C@@H]7O[C@@H](C)[C@H](O)[C@@H](O)[C@H]7O)CC[C@]6(C)[C@H]5CC[C@]34C)N2C1,143% (inactive),114%,0.926 (inactive),1.19,8230,8880,–,–,–
CC(C)[C@@]1(O)[C@H](OC(=O)c2ccc[nH]2)[C@]2(O)[C@]3(C)C[C@@]4(O)O[C@]5([C@@H](O)[C@H](C)CC[C@@]35O)[C@]2(O)[C@@]41C,–,–,–,–,–,–,–,–,3.48 [at 101.3 µM] (inactive)
COc1cc2c3cc1Oc1cc(ccc1O)C[C@@H]1c4c(cc(OC)c(O)c4Oc4cccc(c4)C[C@@H]3N(C)CC2)CC[N+]1(C)C,52.1% (inactive) and 85.1% (inactive),113% and 81.4%,0.822 (inactive),1.32,8210,9980,7.17 (inactive),–,–
C=C1[C@@H](O)[C@]23C[C@@H]1[C@@H](O)C[C@H]2[C@@]12C4[C@@H]3C[C@@H]1[C@@](C)(CC[C@@H]2O)CN4CC,76.8% (inactive),104%,0.894 (inactive),0.861,8910,9970,–,–,–
COc1ccc(C(=O)OC2C[C@H]3CC[C@H](C2)N3C)cc1OC (stereo partly drawn),72.9% (inactive),108%,0.888 (inactive),1.53,9600,10800,–,–,–
